Compound activity deposited in PubChem BioAssay by National Center for Advancing Translational Sciences (NCATS).
SW480 rereplic = induces DNA re-replication in SW480 colon adenocarcinoma cells; SW480 DNA re-replication, Hoechst DNA content imaging, 48 h; Potency, µM (doses to about 46.1 µM), inactives show top-dose re-replication activation, hits mostly activators; actives 1.8% (n = 340,000); further: % of control where 0% means no effect; nearly all actives have a fitted effect of over 55% in size
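Compounds, transferred as 23 nL by pin tool, were incubated with cells for 48 hr; DNA content per nucleus was then quantified by Hoechst staining and fluorescence plate imaging.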
MCF10A rereplic = inducers of DNA re-replication in MCF 10A breast cells; MCF 10A DNA re-replication, Hoechst nuclear intensity, 48 h; Potency, µM (highest dose often 46.1 µM), for inactives: at the top dose activity, positive = re-replication, actives largely listed as activators; actives 2.9% (n = 350,000); further: % of control where 0% means no effect; nearly all actives have a fitted effect of over 50% in size
KB-V1 MDR tox = KB-V1 MDR subline cytotoxicity | KB-V1 MDR cells viability, CellTiter-Glo, 72 h | Potency, µM (series often up to 46.1 µM), actives largely listed as cytotoxic | actives 3.4% (n = 400,000) | AID 1347076; further: on the % scale 0 is the no-effect control and ±100 the full control effect; nearly all actives have a fitted effect of over 60% in size
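qHTS viability screen in drug-selected KB-V1 MDR cells: 72 h compound treatment at 37 degrees C, ATP luminescence end point.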
KB-3-1 cytotox = kills parental KB-3-1 adenocarcinoma cells. Potency, µM (titrated, usually from 46.1 µM), most hits filed as cytotoxic. actives 1.4% (n = 400,000). KB-3-1 viability, CellTiter-Glo ATP luminescence, 72 h; further: on the % scale 0 is the no-effect control and ±100 the full control effect; nearly all actives have a fitted effect of over 60% in size
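Parental KB-3-1 adenocarcinoma cells in phenol-red-free DMEM with 10% FBS were pin-treated with compounds at several concentrations, incubated 72 h at 37 °C, and viability read by CellTiter-Glo luminescence; concentration-effect curves were fitted after normalization.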
ELG1 repair inh = ELG1-dependent DNA repair inhibition; HEK293T ELG1-luciferase reporter, luminescence, 16 h; DNA damage induced by 5-fluorouridine; actives 2.3% (n = 330,000); Potency, µM (highest dose often 46.1 µM), inactives show at the highest dose activity change, negative = inhibition, most hits filed as inhibitors; AID 504467; further: on the % scale 0 is the no-effect control and ±100 the full control effect; nearly all actives have a fitted effect of over 55% in size
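Luminescence from the luciferase reporter, measured 30 min after ONE-Glo reagent at room temperature, was the read-out. Beforehand, 2,000 cells per well were exposed for 16 hr at 37 °C to 5-fluorouridine together with compound or vehicle.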
Active calls of the source: *; i = inactive; ? = inconclusive; nt = not tested or not shown; ! = not confirmed by another sample; [ ] = dose if it differs, or a comment. An excerpt weighted towards active compounds, which were near 8.1% of everything screened. The call rests on the fitted dose curve; in most records, active means well fitted curve in the direction sought with a large enough effect; inconclusive means small, poorly fitted or top-dose-only effect, or another doubt; inactive means no such curve, though single readings can be large; an effect the other way counts as inactive or inconclusive. Potency means the concentration at half of the fitted maximal effect.

SMILES	SW480 rereplic	MCF10A rereplic	KB-V1 MDR tox	KB-3-1 cytotox	ELG1 repair inh
O=C(CSc1nc2cc3ccccc3cc2[nH]1)Nc1ccc(F)cc1	0.1%	0.6%	16.4µM*!	i	nt
CC(C)(C)N(Cc1ccccc1)C(=O)COC(=O)CN1C(=O)NC2(CCCC2)C1=O	-0.2%	2.3%	nt	nt	?
COc1ccc(CNC(=O)CCn2c(C)csc2=O)cc1	5.8%	-2.5%	?	i	?
COc1ccc([N+](=O)[O-])cc1NC(=O)C(C)Sc1ccccc1 (configuration not stated)	nt	-5.5%	i	i	1.6%
COCCn1c(C)cc(C(=O)CSc2nncn2-c2ccccc2)c1C	0.4%	0.7%	10.3µM*	i	?
COc1ccc(NS(=O)(=O)c2ccc3c(c2)OCCO3)cc1OC	0.2%	16.4%	i	i	2.31µM*
N#C/C(=C\c1ccc([N+](=O)[O-])o1)C(=O)Nc1ccc(F)cc1	?	?	i	i	?
CCC/C(O)=C1\C(=O)CC(c2ccccc2)CC1=NCCc1c(C)[nH]c2ccccc12 (configuration not stated)	3.1%	2.2%	i	i	?
COc1ccc(Cn2c(CCC(=O)Nc3cc(OC)c(OC)c(OC)c3)nc3cccnc32)cc1	nt	nt	i	i	nt
CCC(C)(C(=O)NC1CCCCC1)N(CC1CCCO1)C(=O)CNC(=O)c1ccccc1 (configuration not stated)	-0.5%	3.7%	?	i	3.7%
COc1ccc(NC(=O)CN(c2ccc(C)cc2)S(=O)(=O)c2c(C)nn(C)c2C)cc1	13.0%	-0.8%	i	i	3.8%
Nc1cc2c(cc1Cl)-c1ccc(Cl)cc1C2=O	1.2%	2.2%	i	i	nt
CCCCCCN1C[C@@H](O)[C@H](n2cc(C3CC3)nn2)C[C@@H]1c1ccc(C)cc1	nt	nt	i	i	nt
COC(=O)c1[nH]c2ccc(C)cc2c1NC(=O)CN1CCN(Cc2ccccc2)CC1	-3.3%[9.22 µM]	?	?	i	8.2µM*
COc1nc(N/N=C/c2ccc(-c3ccccc3[N+](=O)[O-])o2)nc(N2CCOCC2)n1	?	10.3µM*	?	?	?
CCn1c(CSc2nc(C)cc(C)n2)nnc1SCC(=O)Nc1ccccc1	-7.0%	7.4%	20.6µM*	i	-0.5%
CCn1c(SCC(=O)Nc2ccc3c(c2)OCO3)nnc1-c1cnccn1	-10.8%	-0.8%	20.6µM*	i	-4.1%
CN(C)c1ccc(/C=N/OC(=O)Nc2ccccc2Cl)cc1	-0.5%	1.2%	?	23.1µM*	?
Cc1ccc2nc(SCC(=O)N3CCN(c4ccccc4)CC3)[nH]c2c1	?	0.0%	i	i	-10.1%
O=C(COc1ccc(F)cc1)c1ccc2c(c1)CCCC2	1.1%	10.3µM*	i	i	nt
O=C(CN1c2ccccc2Sc2ccccc21)NNC(=O)Nc1ccc(Cl)c(Cl)c1	?	16.4µM*	i	i	-15.8%
COc1ccc2cc3cc(C(=O)Nc4cc(OC)c(OC)c(OC)c4)oc3nc2c1	2.3%	20.4%	i	i	16.4µM*
O=C(c1cccn2c(=O)c3ccccc3nc12)N1CCN(c2ccccn2)CC1	-17.2%	-1.5%	9.2µM*	i	?
CCCCCCn1c(=O)c(-c2ccccc2)c(O)c2ccccc21	-5.9%	2.4%	i	i	0.4%
CN(C)c1oc(-c2ccc(COc3ccccc3)o2)nc1C#N	nt	nt	i	i	nt
CC1CCC/C=C/C(=O)c2c(O)cc(O)cc2CC(=O)O1 (configuration not stated)	?	1.03µM*	?	10.3µM*	8.2µM*
O=C(Nc1ccn(Cc2c(F)c(F)cc(F)c2F)n1)c1ccc(COc2cc(Cl)ccc2Cl)o1	2.8%	9.6%	i	i	?
